Legend:
Test in all cases: log2 ratio of Biotin-Ahx-Ub-VS probe labelling (fragment/DMSO); higher = less target engagement (more negative = stronger competition), active = hit call of the paper (q ≤ 0.05, log2 ratio ≤ -1)
Conditions in all cases: compound concentration: 200 uM; treatment time: 3 h
[1] = target: T1, USP42 (UniProt Q9H9J4)
T1 sequence (whole entry): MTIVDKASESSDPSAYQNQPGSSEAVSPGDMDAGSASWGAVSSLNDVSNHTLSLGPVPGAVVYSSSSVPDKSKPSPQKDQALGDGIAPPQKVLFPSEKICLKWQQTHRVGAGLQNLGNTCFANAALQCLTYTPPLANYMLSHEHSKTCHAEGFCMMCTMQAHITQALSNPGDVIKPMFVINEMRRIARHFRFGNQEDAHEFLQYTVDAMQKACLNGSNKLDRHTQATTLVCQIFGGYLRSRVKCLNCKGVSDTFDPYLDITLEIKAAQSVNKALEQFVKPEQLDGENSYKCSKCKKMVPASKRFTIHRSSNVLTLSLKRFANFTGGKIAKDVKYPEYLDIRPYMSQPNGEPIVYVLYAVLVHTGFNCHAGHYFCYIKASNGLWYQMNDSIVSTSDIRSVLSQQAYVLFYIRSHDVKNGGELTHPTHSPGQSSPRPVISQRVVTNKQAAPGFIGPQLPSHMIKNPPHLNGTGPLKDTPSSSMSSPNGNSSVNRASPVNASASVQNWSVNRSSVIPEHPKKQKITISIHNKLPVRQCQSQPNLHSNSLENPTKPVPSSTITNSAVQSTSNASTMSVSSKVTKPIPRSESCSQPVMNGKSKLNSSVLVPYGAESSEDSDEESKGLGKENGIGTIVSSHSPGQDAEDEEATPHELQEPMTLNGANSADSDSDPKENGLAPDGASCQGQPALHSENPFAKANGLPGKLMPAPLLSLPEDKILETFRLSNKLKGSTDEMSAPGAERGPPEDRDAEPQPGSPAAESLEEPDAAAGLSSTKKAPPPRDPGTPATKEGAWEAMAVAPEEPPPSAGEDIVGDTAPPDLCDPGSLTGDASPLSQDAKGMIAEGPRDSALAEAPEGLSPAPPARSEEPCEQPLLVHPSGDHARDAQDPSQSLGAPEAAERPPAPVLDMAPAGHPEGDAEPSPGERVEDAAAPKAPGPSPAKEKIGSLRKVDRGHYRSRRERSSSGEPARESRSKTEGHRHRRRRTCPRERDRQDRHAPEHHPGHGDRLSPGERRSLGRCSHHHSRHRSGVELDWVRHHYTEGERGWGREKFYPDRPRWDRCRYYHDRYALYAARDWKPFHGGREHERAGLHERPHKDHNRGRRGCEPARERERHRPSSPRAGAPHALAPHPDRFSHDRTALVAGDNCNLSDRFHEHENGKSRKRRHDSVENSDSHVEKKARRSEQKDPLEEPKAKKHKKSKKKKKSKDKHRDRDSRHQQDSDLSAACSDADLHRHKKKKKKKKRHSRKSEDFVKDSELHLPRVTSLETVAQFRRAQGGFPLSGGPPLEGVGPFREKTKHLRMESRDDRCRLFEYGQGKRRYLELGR
Outline: (§1)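 HEK293T lysate (495 µg per sample, in Tris/CHAPS/IGEPAL buffer with protease inhibitors) was treated in triplicate with fragment at 200 µM or with DMSO for 3 h. It was then treated with Biotin-Ahx-Ub-VS (0.5 µM final) for 1 h. Labelled DUBs were NeutrAvidin-enriched, digested with LysC and trypsin, and run by diaPASEF LC-MS/MS. Spectronaut label-free quantities were global-median-normalised. Values are average log2 ratios fragment/DMSO by unpaired t-test, using proteins with ≥2 unique peptides.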

[2] = target: USP46 (UniProt P62068)
USP46, sequence (P62068 whole entry): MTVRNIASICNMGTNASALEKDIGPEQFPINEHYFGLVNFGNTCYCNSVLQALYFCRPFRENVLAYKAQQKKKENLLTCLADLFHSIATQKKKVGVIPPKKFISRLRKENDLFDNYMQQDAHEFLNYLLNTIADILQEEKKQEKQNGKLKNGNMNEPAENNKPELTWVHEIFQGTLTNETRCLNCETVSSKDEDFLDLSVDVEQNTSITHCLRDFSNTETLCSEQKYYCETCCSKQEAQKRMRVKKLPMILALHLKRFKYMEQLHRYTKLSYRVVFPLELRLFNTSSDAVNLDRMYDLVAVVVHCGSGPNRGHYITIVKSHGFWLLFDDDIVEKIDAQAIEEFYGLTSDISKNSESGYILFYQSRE
Outline: as §1

[3] = target: T2, USP47 (UniProt Q96K76)
T2 sequence (whole entry): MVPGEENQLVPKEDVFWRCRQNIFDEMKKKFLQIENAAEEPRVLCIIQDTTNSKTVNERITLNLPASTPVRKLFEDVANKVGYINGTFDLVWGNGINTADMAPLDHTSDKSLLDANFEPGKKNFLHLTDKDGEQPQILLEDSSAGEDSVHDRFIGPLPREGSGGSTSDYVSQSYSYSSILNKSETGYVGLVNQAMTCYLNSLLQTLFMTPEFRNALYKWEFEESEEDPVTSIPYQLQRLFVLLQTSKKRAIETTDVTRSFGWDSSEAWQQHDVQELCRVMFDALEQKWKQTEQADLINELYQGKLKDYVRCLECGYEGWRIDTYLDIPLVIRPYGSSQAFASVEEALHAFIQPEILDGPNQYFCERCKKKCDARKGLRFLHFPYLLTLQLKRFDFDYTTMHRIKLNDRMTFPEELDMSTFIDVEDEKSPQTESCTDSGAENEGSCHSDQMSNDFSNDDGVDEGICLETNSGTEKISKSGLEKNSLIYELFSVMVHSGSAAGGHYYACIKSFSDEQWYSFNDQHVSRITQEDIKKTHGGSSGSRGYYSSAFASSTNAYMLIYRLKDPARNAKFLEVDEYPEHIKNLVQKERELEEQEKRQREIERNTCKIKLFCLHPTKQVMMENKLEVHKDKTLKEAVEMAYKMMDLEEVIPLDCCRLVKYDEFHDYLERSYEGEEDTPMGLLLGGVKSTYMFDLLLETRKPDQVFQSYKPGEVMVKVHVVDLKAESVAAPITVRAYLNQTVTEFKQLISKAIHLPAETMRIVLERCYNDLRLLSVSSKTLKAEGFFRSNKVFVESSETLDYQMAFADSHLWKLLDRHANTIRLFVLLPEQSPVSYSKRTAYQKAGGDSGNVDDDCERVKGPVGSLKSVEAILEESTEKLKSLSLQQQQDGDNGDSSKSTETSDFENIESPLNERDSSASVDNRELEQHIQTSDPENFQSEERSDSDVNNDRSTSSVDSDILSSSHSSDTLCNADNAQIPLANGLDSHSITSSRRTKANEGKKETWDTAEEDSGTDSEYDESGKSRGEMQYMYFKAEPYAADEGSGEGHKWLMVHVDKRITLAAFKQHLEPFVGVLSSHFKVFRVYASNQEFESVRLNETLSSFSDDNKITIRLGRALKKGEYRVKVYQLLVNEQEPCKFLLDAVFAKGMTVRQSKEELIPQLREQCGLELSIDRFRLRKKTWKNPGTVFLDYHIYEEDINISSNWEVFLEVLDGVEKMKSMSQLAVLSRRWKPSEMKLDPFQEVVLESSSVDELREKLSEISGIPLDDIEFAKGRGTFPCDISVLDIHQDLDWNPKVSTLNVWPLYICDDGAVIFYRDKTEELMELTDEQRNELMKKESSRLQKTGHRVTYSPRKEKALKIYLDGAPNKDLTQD
Outline: as §1

[4] = target: T3, USP48 (UniProt Q86UV5)
T3 sequence (whole entry): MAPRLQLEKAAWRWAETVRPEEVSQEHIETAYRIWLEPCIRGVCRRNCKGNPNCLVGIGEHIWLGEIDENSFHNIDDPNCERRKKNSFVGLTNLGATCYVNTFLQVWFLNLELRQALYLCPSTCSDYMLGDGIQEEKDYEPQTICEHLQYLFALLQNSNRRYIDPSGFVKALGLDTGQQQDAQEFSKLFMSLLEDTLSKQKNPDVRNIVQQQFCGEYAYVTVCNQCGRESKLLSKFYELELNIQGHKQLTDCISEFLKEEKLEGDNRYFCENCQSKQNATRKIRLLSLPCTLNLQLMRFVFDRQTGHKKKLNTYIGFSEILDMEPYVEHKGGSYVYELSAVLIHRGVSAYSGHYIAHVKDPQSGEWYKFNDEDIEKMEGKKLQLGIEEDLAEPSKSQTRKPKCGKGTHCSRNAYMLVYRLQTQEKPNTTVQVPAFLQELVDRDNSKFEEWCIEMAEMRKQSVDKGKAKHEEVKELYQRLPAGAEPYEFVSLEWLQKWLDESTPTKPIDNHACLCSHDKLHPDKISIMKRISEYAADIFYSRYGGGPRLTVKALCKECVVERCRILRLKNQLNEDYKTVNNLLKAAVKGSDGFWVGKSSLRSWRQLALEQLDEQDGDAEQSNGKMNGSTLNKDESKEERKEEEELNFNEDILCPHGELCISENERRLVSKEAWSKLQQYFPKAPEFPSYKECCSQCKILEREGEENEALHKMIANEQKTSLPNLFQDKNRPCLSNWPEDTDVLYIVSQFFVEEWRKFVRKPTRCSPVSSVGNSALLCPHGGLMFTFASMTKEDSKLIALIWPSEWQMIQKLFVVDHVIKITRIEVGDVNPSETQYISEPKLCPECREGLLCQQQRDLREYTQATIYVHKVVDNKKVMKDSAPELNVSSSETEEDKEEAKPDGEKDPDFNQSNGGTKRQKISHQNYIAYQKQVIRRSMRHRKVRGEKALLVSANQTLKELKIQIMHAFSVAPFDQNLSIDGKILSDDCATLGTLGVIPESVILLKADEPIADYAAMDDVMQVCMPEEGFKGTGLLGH
Outline: as §1

[5] = target: T4, USP5 (UniProt P45974)
T4 sequence (whole entry): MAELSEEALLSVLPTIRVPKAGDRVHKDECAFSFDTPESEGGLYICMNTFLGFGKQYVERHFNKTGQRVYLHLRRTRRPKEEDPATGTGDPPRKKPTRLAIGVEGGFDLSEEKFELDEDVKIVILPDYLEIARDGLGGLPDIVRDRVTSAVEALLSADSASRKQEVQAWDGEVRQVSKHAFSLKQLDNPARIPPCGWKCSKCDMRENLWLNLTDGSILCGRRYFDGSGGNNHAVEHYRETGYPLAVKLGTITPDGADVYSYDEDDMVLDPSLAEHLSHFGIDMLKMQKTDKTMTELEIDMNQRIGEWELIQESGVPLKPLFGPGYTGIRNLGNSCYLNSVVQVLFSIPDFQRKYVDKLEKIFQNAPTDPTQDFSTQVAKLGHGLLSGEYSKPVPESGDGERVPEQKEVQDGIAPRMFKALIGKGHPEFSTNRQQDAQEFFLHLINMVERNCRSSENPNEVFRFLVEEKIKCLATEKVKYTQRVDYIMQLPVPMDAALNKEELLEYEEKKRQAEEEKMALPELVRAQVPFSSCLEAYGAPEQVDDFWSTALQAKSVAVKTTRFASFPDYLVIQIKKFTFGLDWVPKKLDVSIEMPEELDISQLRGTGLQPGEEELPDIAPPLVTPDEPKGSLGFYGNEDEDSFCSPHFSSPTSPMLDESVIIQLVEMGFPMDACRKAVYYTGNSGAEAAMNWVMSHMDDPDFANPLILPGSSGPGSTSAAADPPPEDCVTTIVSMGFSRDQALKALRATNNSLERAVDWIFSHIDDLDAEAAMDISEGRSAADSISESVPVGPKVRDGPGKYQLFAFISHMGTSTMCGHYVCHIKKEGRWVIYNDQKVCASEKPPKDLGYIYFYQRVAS
Outline: as §1

[6] = target: USP54 (UniProt Q70EL1)
USP54, sequence (Q70EL1 whole entry): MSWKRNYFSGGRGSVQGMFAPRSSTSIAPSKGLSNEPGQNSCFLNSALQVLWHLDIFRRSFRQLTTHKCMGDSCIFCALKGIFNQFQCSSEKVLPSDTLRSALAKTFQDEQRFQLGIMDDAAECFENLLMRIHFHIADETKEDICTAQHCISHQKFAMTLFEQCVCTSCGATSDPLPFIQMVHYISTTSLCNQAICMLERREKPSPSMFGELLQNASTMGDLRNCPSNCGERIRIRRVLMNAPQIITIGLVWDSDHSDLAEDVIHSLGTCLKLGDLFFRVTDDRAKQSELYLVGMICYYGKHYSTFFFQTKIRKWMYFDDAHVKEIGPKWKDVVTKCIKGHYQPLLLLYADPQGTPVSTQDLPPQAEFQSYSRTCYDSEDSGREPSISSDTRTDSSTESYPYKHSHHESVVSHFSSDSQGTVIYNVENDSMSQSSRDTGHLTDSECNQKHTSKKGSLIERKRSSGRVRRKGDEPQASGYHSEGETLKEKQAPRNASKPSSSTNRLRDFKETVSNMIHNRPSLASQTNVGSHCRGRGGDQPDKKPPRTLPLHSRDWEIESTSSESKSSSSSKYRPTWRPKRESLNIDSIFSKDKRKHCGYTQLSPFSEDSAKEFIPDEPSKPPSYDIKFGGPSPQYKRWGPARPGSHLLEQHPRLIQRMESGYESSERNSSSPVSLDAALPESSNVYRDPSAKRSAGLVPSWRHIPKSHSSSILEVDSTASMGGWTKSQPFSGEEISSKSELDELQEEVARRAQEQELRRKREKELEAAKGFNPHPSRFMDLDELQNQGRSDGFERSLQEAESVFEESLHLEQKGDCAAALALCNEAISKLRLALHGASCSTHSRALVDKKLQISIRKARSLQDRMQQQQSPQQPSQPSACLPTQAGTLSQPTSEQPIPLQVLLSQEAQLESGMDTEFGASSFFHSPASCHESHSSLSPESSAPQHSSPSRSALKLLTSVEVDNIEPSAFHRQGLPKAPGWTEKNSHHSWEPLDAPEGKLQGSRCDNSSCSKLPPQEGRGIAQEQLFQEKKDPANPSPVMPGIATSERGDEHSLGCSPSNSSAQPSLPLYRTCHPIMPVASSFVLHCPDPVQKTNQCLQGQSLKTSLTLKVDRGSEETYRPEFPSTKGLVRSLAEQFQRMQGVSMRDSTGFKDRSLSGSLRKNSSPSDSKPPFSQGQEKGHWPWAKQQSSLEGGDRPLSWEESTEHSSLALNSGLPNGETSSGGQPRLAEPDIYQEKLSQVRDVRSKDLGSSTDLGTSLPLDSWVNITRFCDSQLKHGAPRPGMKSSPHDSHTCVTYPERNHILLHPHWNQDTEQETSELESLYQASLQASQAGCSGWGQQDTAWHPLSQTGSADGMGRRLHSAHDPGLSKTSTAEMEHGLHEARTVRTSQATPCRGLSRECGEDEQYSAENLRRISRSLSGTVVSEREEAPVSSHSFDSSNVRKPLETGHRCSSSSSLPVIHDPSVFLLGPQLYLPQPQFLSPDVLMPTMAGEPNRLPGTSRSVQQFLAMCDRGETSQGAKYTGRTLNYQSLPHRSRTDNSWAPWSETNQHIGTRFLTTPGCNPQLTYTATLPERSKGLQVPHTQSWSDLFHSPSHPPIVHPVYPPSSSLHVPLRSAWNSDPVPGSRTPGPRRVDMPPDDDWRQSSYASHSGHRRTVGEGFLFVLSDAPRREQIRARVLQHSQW
Outline: as §1

[7] = target: USP7 (UniProt Q93009)
USP7, sequence (Q93009 whole entry, looked up): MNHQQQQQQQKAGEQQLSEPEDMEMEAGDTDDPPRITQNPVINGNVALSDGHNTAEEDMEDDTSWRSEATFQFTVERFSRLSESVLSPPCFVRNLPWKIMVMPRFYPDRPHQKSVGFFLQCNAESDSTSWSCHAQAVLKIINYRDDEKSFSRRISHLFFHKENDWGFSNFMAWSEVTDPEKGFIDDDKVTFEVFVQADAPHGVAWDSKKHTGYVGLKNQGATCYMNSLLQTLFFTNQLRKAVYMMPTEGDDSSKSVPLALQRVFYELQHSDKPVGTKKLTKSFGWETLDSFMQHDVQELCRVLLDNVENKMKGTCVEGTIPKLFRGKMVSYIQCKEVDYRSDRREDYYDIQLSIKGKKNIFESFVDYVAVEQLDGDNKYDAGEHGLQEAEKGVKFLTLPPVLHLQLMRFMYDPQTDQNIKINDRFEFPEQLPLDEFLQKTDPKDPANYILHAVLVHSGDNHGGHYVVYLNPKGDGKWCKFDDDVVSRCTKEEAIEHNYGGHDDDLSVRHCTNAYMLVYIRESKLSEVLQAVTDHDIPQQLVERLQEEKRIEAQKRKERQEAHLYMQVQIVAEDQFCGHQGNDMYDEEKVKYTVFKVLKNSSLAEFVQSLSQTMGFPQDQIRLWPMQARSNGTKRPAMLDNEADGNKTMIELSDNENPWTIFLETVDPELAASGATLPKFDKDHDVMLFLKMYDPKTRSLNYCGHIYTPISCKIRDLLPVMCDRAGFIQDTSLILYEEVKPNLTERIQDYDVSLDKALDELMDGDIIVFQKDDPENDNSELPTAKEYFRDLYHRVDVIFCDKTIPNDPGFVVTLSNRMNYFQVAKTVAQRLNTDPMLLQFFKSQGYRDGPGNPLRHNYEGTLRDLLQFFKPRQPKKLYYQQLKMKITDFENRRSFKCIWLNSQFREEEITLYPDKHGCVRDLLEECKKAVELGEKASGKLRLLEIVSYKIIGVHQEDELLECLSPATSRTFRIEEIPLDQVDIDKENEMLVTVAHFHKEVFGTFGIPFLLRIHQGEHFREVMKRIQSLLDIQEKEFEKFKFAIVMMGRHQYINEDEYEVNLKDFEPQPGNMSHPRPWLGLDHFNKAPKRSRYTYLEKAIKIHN
Outline: as §1

[8] = target: T5, USP8 (UniProt P40818)
T5 sequence (whole entry): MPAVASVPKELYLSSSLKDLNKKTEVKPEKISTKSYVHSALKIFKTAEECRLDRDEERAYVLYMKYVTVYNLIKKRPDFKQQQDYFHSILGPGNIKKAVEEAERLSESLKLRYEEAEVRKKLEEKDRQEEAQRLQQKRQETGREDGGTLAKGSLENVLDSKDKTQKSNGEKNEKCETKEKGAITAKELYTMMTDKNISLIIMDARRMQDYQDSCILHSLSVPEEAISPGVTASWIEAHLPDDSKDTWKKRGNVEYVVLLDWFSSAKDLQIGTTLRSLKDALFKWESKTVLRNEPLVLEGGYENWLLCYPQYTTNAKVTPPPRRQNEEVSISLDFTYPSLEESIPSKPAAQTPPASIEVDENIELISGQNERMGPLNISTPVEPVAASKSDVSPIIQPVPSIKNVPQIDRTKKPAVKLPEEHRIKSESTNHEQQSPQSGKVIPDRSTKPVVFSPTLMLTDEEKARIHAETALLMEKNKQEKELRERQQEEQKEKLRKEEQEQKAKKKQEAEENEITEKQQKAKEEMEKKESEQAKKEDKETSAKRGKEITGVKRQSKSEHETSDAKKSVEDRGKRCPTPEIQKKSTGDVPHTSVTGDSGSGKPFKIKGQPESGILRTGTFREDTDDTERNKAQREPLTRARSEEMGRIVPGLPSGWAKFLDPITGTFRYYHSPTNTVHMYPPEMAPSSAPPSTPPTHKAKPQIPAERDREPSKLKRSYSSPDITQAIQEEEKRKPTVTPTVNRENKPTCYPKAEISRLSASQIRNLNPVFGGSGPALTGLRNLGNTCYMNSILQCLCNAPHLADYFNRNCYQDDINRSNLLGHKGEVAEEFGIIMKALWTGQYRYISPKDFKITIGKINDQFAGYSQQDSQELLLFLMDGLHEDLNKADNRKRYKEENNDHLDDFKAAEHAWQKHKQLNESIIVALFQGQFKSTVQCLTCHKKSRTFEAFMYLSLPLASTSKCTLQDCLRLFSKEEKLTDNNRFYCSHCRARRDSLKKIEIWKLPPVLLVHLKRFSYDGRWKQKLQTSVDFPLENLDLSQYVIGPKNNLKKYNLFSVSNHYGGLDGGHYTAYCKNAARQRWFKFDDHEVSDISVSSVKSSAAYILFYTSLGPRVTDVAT
Outline: as §1

Measured: log2 ratio of Biotin-Ahx-Ub-VS probe labelling

N#Cc1ccc(CNC(=O)CCl)cc1
inactive: [1] 0.0438 | [2] 0.111 | [3] 0.323 | [4] -0.167 | [5] 0.0355 | [6] 0.446 | [7] -0.073 | [8] -0.338
